Molecules are shown by their SMILES. Inconclusive results are not listed. A number with no mark means an inactive call. Active and inactive are the calls of the source. The call rests on the fitted dose curve; in most records, active means well fitted inhibition curve with a large enough effect; inconclusive means small, poorly fitted or top-dose-only effect, or effect the other way; inactive means flat fitted curve, though single readings scatter.
Potency means the concentration at half of the fitted maximal effect.

In this test the target is Ubiquitin carboxyl-terminal hydrolase 2 (Homo sapiens) (UniProt O75604). Kind of test: Confirmation Assay for Inhibitors of Ubiquitin-specific Protease USP2a Using CHOP2 as the Reporter. Further: nearly all actives have a fitted effect of over 55% in size. As to conditions: USP2 core, Ub-CHOP2 coupled reporter fluorescence; series mostly up to 38.3 µM; activity change, negative = inhibition: at the top concentration. The source says: NIH Molecular Libraries Probe Centers Network [MLPCN] NIH Chemical Genomics Center [NCGC] MLSCN Grant: XO1-MH079852-01 PI Name: Nicholson, Ben. Progenra Inc, Malvern, PA NCGC Assay Overview: Homeostasis of cellular proteins is maintained through a combination of synthesis and degradation. The pathway that accounts for the majority of protein degradation is the ubiquitin-proteasomal pathway. Ubiquitin (Ub) is highly conserved in all cells and the generation of a multi-Ub chain typically targets proteins for degradation by the proteasome. However, ubiquitination is highly reversible and dynamic. Deubiquitination, the reverse process, is catalyzed through the action of enzymes referred to as isopeptidases or deubiquitinating enzymes (DUBs). This group of enzymes is collectively responsible for maintaining adequate pools of free ubiquitin and regulating the ubiquitination status of cellular proteins. The class of DUBs referred to as the ubiquitin-specific proteases (USP) family functions endoproteolytically to cleave Ub chains from a wide range of protein substrates. USP2a deubiquitinates fatty acid synthase (FASN) which has recently been identified as an emerging oncology target. To identify inhibitors of USP2a a cell-free assay was employed. […] The reporter enzyme chosen is an […] called CHOP2, which is activated when the Ub is cleaved by USP2. The free and now activated reporter can subsequently act on its reporter substrate. Thus, this coupled assay gives a fluorescent read-out at excitation/emission wavelengths of 485/531. The assay was developed by Progenra, Inc. and has been licensed for sale by LifeSensors, Inc. as Ub-CHOP2-Reporter-Kit (#PR1101).
Sequence of Ubiquitin carboxyl-terminal hydrolase 2 (Homo sapiens) (O75604 whole entry, looked up): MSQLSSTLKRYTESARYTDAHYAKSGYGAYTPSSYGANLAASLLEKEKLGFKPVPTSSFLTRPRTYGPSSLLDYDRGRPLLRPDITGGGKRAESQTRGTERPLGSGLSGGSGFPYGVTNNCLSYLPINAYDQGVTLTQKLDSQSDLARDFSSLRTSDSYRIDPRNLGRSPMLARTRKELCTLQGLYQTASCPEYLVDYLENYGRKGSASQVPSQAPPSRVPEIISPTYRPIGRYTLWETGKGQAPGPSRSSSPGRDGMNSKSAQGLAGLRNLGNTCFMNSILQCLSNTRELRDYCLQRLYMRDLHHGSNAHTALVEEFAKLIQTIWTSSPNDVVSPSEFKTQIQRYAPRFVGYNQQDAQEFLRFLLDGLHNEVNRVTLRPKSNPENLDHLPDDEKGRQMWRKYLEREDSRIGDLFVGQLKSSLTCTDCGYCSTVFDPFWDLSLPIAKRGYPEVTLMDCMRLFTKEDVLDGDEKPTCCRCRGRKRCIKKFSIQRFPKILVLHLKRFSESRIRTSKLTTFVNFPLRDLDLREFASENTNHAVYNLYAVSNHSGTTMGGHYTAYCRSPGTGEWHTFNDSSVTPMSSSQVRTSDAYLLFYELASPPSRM
NCGC Assay Protocol Summary: The assay buffer, prepared fresh at the day of the assay, contains 20mM Tris-HCl pH 8.0, 2mM CaCl2, 2mM beta-Mercaptoethanol, 0.05% CHAPS. 3ul of 20nM (10nM final) USP2 core, which is stored on ice, is dispensed into a medium-binding black solid Kalypsys 1,536 well plate using the Kalypsys dispenser. The assay plate is then pinned with 23nL compound with the Kalypsys pintool in columns 5-48. The controls are pinned as follows: column 1 two-fold dilutions of 2M NEM in duplicate; column 2 2M NEM (final concentration 38.2mM); column 3&4 DMSO. The assay plate is incubated at RT for 30min. Subsequently, 1.5uL of 100nM (25nM final) Ub-CHOP2 and 1.5uL of 100nM (25nM final) Reporter Substrate (both stored on ice and protected from light) were dispensed into the plate using the Kalypsys dispenser. Plates were read after 60min RT incubation on a ViewLux (Perkin Elmer) plate reader using the following wavelengths Ex 485nm /Em 531nm. Data were normalized to the to AC100 inhibition (NEM). Concentration-response curves were fitted to the normalized data and the concentration-response curves were then classified based on curve quality (r2), response magnitude and degree of measured activity. The time zero reading was used to flag fluorescence artifacts. Keywords: ubiquitination, deubiquitination, proteases, profluorescent, MLSMR, MLPCN, NIH Roadmap, qHTS, NCGC
Take `O=C1NC(=O)N(Cc2ccco2)C(=O)/C1=C/C=C/c1ccco1`: the Potency was 13.1 µM (active).

In the case of `O=c1[nH]c(=S)n(Cc2ccco2)c(O)c1C=NCc1cccs1`, the “activity change, negative = inhibition” value was -18.4%. `CC(=Nc1ccc2c(c1)CCC2)c1c(O)n(C)c(=O)n(C)c1=O`: the “activity change, negative = inhibition” value is 0.651%.

With `COc1ccc(NC(=O)c2c(C)nn(Cc3ccccc3Cl)c2Cl)cc1Cl`, the “activity change, negative = inhibition” value is 1.39%.

For the molecule `CC1Oc2cc3c(-c4c(O)cc(O)c5c(O)c6c(cc45)OC(C)C(C)C6=O)c(O)cc(O)c3c(O)c2C(=O)C1C` (stereo not drawn), the Potency was 13.1 µM (active). As for `OC(c1ccncc1)(c1ccc(F)cc1)c1ccc(F)cc1`, the “activity change, negative = inhibition” value is -3.95%. Consider `O=C(COc1ccc(S(=O)(=O)N2CCOCC2)cc1)N1CCN(Cc2ccc3c(c2)OCO3)CC1`, for which the “activity change, negative = inhibition” value was 0.801%. The same measure, in the same setting: the value for `O=C1CC(=O)N(Cc2ccccc2)C(=O)N1CCCCCCN1C(=O)CC(=O)N(Cc2ccccc2)C1=O` was -1.12%; that for `O=c1[nH]c(=O)n(Cc2ccc(F)cc2)c(O)c1C=NCCCn1ccnc1` was -3.8%.

On to `O=C(O)c1cccc2c1NC(C(=O)O)C1CC(Sc3ccccc3[N+](=O)[O-])C(Cl)C21` (stereo not drawn), for which the Potency is 7.36 µM (active). Turning to `O=C1NC(=O)N(Cc2ccco2)C(=O)/C1=C/c1cccn1CCOc1ccccc1Cl`, the “activity change, negative = inhibition” value was -3.58%.

As to `COc1ccc(S(=O)(=O)Cc2ccc(C(=O)N3CCC4(CC3)OCCO4)o2)cc1`, the “activity change, negative = inhibition” value is -0.023%. Regarding `CCCC1=C(C(=O)OCC)C2(C(=O)Nc3ccc(C)cc32)C(C#N)=C(N)O1` (stereo not drawn), the “activity change, negative = inhibition” value is 3.9%. With `FC(F)(F)c1ccc2c(c1)N(CCCN1CCN(CCCl)CC1)c1ccccc1S2`, the “activity change, negative = inhibition” value was 0.492%. Consider `O=C1NC(=S)N(c2ccccc2)C(=O)/C1=C/c1ccco1`, for which the Potency is 14.7 µM (active). In the case of `NC(N)=N/N=C/c1ccc(N(c2ccccc2)c2ccccc2)cc1`, the Potency is 16.5 µM (active). Turning to `Cc1nn(Cc2ccc(Cl)cc2Cl)c(Cl)c1C(=O)Nc1ccc(OC(F)F)cc1`, the “activity change, negative = inhibition” value is 1.17%. Consider `Nc1ccc(S(=O)(=O)N2CCCCC2c2cccnc2)cc1` (stereo not drawn), for which the “activity change, negative = inhibition” value is 5.3%.

Values taken from PubChem BioAssay AID493168 (National Center for Advancing Translational Sciences (NCATS), 2011).
